# Results: PubChem BioAssay AID1445 (SRMLSC, 2008)
# The campaign covered roughly 220,000 compounds. About 910 (0.41%) were called active. This is one part of a sample in which actives are shown more often than they occur. Measured potencies and affinities stand elsewhere. A number with no mark means an inactive call.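 How the source made its calls: active means primary inhibition above the hit cutoff, then over 50% inhibition at one or more dose response concentrations (cut at about 23% in these data, passing the limit was not always enough); inconclusive means conflicting primary data, or primary hits not chosen for dose response; inactive means low primary inhibition, or under 50% at every dose.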 Where a SMILES comes first, the peptide text is derived from it.
# Target: Aminopeptidase N (Plasmodium falciparum (isolate 3D7)) (UniProt O96935)
# Assay: P. falciparum M1AAP inhibitors, biochemical, fluorogenic H-Leu-NHMec substrate, 1536-well (AID 1445);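 further: plate controls were DMSO full reaction for no effect and no enzyme background for full effect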
# Conditions: recombinant M1AAP, H-Leu-NHMec fluorogenic kinetic assay; at 30 µM, stronger effect = higher value unless noted
# Sequence of Aminopeptidase N (Plasmodium falciparum (isolate 3D7)) (O96935 whole entry, looked up): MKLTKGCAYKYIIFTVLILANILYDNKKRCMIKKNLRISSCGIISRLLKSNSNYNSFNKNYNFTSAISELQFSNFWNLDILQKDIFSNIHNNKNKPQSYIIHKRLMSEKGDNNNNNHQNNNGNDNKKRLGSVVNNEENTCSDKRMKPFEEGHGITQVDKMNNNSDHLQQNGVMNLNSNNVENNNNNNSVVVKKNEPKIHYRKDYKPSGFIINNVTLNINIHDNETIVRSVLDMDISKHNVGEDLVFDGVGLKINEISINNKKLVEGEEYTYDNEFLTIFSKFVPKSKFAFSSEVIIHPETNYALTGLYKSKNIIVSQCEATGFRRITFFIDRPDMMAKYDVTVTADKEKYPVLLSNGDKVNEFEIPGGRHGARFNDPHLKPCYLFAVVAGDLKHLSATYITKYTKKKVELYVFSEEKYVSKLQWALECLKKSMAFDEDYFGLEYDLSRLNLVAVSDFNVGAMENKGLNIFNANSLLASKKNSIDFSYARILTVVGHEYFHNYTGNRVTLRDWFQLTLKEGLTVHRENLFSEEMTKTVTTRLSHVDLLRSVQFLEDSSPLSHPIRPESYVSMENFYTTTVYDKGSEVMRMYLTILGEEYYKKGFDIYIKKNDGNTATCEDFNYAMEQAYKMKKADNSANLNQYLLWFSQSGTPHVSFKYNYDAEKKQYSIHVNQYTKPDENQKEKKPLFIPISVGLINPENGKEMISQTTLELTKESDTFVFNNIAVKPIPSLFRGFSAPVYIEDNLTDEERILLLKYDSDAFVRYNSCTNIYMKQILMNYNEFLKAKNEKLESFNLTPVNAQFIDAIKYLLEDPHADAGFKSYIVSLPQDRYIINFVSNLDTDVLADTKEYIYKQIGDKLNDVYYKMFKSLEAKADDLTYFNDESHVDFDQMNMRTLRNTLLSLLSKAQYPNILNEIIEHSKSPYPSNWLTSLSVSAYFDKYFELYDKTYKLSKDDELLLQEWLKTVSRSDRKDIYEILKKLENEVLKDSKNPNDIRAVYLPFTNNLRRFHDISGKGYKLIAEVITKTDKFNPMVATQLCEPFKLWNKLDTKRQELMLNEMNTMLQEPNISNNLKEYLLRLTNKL
row,Structure (SMILES),inhibition
1,O=C(COc1ncnc2ccccc12)N1CCN(S(=O)(=O)c2ccc(Cl)cc2)CC1,-2.49%
2,Cc1cnc(NC(=O)c2sc3ccccc3c2Cl)s1,5.85%
3,O=C(Cn1nc(Cl)nc1Cl)Nc1ccccc1,0.91%
4,C=C(Br)Cn1c(CCC)nc2ccccc21,-1.16%
5,CC(=O)Nc1ccccc1-c1nc2ccc(C(=O)N3CCN(c4ccccc4)CC3)cc2[nH]c1=O,28% (active)
6,Cc1cc2c(c(SCC(N)=O)n1)C(=O)OC2,0.63%
7,CCN(CC)CCN(C(=O)c1ccc(S(=O)(=O)N2CCCCC2)cc1)c1nc2cc3c(cc2s1)OCO3,-2.92%
8,CCOC(=O)CCCCC(=O)c1[nH]c(=O)[nH]c1CSc1nc(C)cc(=O)[nH]1,7.83%
9,CSCCC1C(C#N)=C(N)Oc2n[nH]c(-c3cccs3)c21 (centres undefined),23.8% (active)
10,CC(=O)NC(C)CCc1ccccc1 (centres undefined),-2.08%
11,COC(=O)N/N=C\c1ccc(OC(=O)c2ccco2)cc1,5.66%
12,O=C1Nc2ncccc2OC1CCO (centres undefined),1.94%
13,CCOC(=O)c1sc2nc3c(SCCC#N)cc(C(=O)c4cc(F)ccc4O)cn3c(=O)c2c1C,2.71%
14,CCCCCc1ccc(CC(=O)O)cc1,3%
15,O=C(O)c1cc(-c2ccco2)nc2cc3ccccc3cc12,15.5%
16,Cc1ccc(-c2[nH]ncc2/C=C(\C#N)C(=O)NC2CCCCC2)cc1,24.9% (active)
17,O=C(c1c(Cl)cccc1Cl)N1CCCCCC1,4.43%
18,Cc1cc(Cl)ccc1OCCCC(=O)NN,2.87%
19,CCCCN(C)c1c(N2CCC(C(=O)OCC)CC2)c(=O)c1=O,12.2%
20,O=[N+]([O-])c1ccc(O)c(NC(=S)Nc2ccccc2)c1,-0.91%

row,Structure (SMILES),inhibition
1,CSc1nc2c(c(=O)n1C)SC(C)C2 (centres undefined),1.34%
2,O=C(CNC(=O)c1ccccc1Br)N/N=C/c1ccccc1O,-1.99%
3,NC(=O)CSc1nnc(Cc2cccs2)n1C1CCCCC1,0.23%
4,Cc1ccc2c(c1)NCCO2,9.62%
5,COc1cccc(-n2c(C)cc(/C=C3/C(=N)N4C(=NC3=O)SN=C4S(C)(=O)=O)c2C)c1,16.2%
6,Cc1cnc(C(=O)Nc2nc(-c3ccccc3)cs2)cn1,7.19%
7,O=C(CCNC(=O)c1ccccc1)N=Nc1c(O)[nH]c2ccccc12,14%
8,Cc1c(Cl)cccc1NC(=O)CCC(=O)N/N=C/c1ccc[nH]1,6.91%
9,CSc1nc2ncc(-c3ccsc3)c(N)n2n1,7.33%
10,O=c1ccc2ccc(Oc3ccc([N+](=O)[O-])cc3[N+](=O)[O-])cc2o1,11.5%
11,Cc1ccc(S(=O)(=O)N2CCN(C(=O)CC(C)(C)C)CC2)cc1,3.77%
12,CCOP(=O)(OCC)C(Nc1ccccc1)c1ccco1 (centres undefined),0.74%
13,CC(=O)Nc1cc(C(=O)OC(C(=O)c2ccccc2)c2ccccc2)ccc1C (centres undefined),2.38%
14,Cc1ccc(CN2CCN(C(=O)C3CCC3)CC2)cc1,27.7% (active)
15,Cc1nc(-c2cccc(NS(=O)(=O)c3ccc4ccccc4c3)c2)cs1,11.2%
16,COc1ccc(CCNC(=O)[C@@H](NC(=O)c2ccccc2F)C(C)C)cc1OC,0.88%
17,CC(C)[C@H](NC(=O)[C@H](CC(=O)O)NC(=O)[C@H](CCCCN)NC(=O)[C@@H](N)CCCN=C(N)N)C(=O)N[C@@H](Cc1ccc(O)cc1)C(=O)O (H-RKDVY-OH),-1.63%
18,C=CCn1c(=O)c2ccccc2n2c(SCc3nnc(-c4ccccc4Br)o3)nnc12,2.98%
19,Cc1nc(SCC(=O)Nc2ccccc2)c2oc3ccccc3c2n1,-7.15%
20,Cc1ccc(NC(=O)c2cc([N+](=O)[O-])ccc2N2CCCC2)cc1,9.65%

row,Structure (SMILES),inhibition
1,Cc1noc(NC(=O)c2ccccc2C(F)(F)F)c1C#N,-0.81%
2,O=C(O)C(CC1CCCCC1)N1CCS(=O)(=O)CC1 (centres undefined),-6%
3,O=C(Cn1cnc2c(nnn2Cc2ccccc2)c1=O)c1ccc(Cl)cc1,2.57%
4,Cc1ccc(Oc2ccc(OCC(=O)NC(C)C(=O)O)cc2)cc1 (centres undefined),12.1%
5,Cc1nn(C(=O)N2CCCCC2)c(C)c1CN1C(=O)c2ccccc2C1=O,-0.2%
6,Cc1cc(C)cc(NC(=O)CCN2CC(C)OC(C)C2)c1 (centres undefined),0.2%
7,Cc1ccc(NC(=O)c2ccccc2NS(=O)(=O)c2ccc(F)cc2)cc1S(=O)(=O)N1CCCCC1,14.4%
8,COc1cc(/C=C2\SC(c3ccc(C)cc3)=NC2=O)ccc1O,9.74%
9,CC12CCCCC1c1ccccc1C(=NCC(=O)O)N2 (centres undefined),2.45%
10,Cc1cc([N+](=O)[O-])ccc1NC(=S)NC(=O)C(c1ccccc1)c1ccccc1,9.66%
11,CC(=O)c1cccc(NC(=O)N2CCCC2C(=O)Nc2cccc(C)c2)c1 (centres undefined),1.86%
12,Cc1cc(C)nc(SCC(=O)Nc2ccc(S(=O)(=O)Nc3ncccn3)cc2)n1,3.26%
13,CCC(C)(C(=O)NC1CCCCC1)N(CC1CCCO1)C(=O)CNC(=O)c1ccccc1 (centres undefined),4.25%
14,Cc1ccc(NC(=O)NCc2ccc3c(c2)OCO3)cc1C,0.33%
15,COc1cc(/C=C2\SC(=S)N(Nc3ccccc3)C2=O)ccc1O,13.9%
16,COc1cc(C=O)ccc1OS(=O)(=O)c1ccc(NC(C)=O)cc1,7.57%
17,Cc1cccc(NC(=O)N2CCCC2C(=O)Nc2ccccc2)c1 (centres undefined),13.2%
18,COc1ccc(-n2c(NC(=O)c3ccc(Br)o3)c(C#N)c3nc4ccccc4nc32)cc1,1.59%
19,CCOc1ccc(S(=O)(=O)Nc2ccc(C(=O)NN)cc2)cc1,4.26%
